According to PubChem BioAssay AID1508619 (National Center for Advancing Translational Sciences (NCATS), 2020):
Records with an inconclusive call do not appear. Unmarked numbers belong to inactive results. The source made the active and inactive calls. Calls follow the shape of the dose curve; as a rule, active = well fitted inhibition curve with a large enough effect; inconclusive = small, poorly fitted or top-dose-only effect; inactive = no such curve, though single readings can be large or run the other way.

Test: Counterscreen qHTS for Identification of Calcium Integrin Binding Protein 1 (CIB1) Competitor
Conditions: series mostly up to 114 µM; activity, negative = inhibition: at the top concentration
Text: Assay Provider: Ulhas P. Naik, PhD
Sidney Kimmel Medical College
Thomas Jefferson University, Philadelphia, PA
Primary function of platelets is to maintain hemostasis. At the site of vascular injury, platelets adhere to adhesive proteins such as collagen and von Willebrand factor. Adherent platelets are activated and generate soluble platelet agonists such as thrombin, ADP and thromboxane A2. Following exposure of circulating platelets to these agonists, results in platelet shape change, granule secretion and activation of platelet integrin alphaIIb-beta3. Ligand binding to activated integrin alphaIIb-beta3 triggers outside-in signaling, leading to platelet aggregation, stabilization of platelet plug, and clot retraction. Upon atherosclerotic plaque rupture also causes platelet plug formation, which underlies a number of cardiovascular diseases such as myocardial infraction and stroke. A number of anti-platelet drugs such as aspirin, clopidogrel, prasugrel, vorapaxar, and eptifibatide are currently available to prevent the thrombotic complications. However, these anti-platelet agents have several limitations including inherent variability in individual responses, developing resistance, and serious bleeding side effects. For these reasons they are not suitable for long-term protection. Based on the experiences with current anti-platelet drugs, it appears that the most useful therapeutic approach is to intersect the secondary responses such as integrin outside-in signaling or recruitment of platelets by TxA2 and secreted ADP. Compounds, which can largely preserve the primary hemostatic function of platelets but inhibit secondary response will be most desired therapeutic agents for treatment of cardiovascular disease.
CIB1 is a calcium integrin binding protein, which specifically interact with the alphaIIb subunit of integrin alphaIIb-beta3. Binding of CIB1 to alphaIIb regulates the outside-in signaling in platelets, which is needed for thrombus stabilization and thrombus growth. […] Therefore, we propose that discovery of a small molecule that can prevent the association of CIB1 and alphaIIb-beta3 will be a potential anti-platelet agent that can block the thrombus formation without undue effect on hemostasis.
To develop fluorescence polarization (FP) assay using fluorescently labeled alphaIIb peptide and CIB1 protein. Using FP assay characterize the binding affinity, competitive inhibition, and acceptable Z factor (0.5 to1) in order to perform the HTS to identify small molecule compound that can prevent CIB1 binding to platelet integrin alphaIIb-beta3. Active compounds were re-acquired and validated using confirmatory and counterscreens (using 100 nM scrambled peptide).
[1] Naik MU, Nigam A, Manrai P, et al. CIB1 deficiency results in impaired thrombosis: the potential role of CIB1 in outside-in signaling through integrin alpha IIb beta 3. J Thromb Haemost. 2009;7(11):1906-1914. doi:10.1111/j.1538-7836.2009.03581.
SEQUENCE No. (1, 2, 3, etc.); […] (e.g., Cells, Incubation, Reagent, etc.); VALUE and DESCRIPTION.
1; Reagent; 3 uL; Protein or buffer (4/3x)
2; Compound; 46 nL; Control inhibitor / compound library
3; Time; 15 min; Room temperature incubation
4; Reagent; 1 uL; Fluorescent labeled peptide (4x)
5; Time; 1000 rpm; Centrifuge
6; Time; 15 min; Room temperature incubation
7; Detection; Ex 480/ Em 540; ViewLux Fluorescence Read
NOTES (numbers refer to sequence above)
1; Protein Mixture: C1B1-GST (final concentrations of 1 uM). Buffer composition: 5 mM HEPES pH 7.4, 125 mM NaCl, 5 mM CaCl2, 0.01% Tween20.
2; Control Inhibitor: unlabeled peptide (final concentration range 17.4 nM to 572 uM). Compound Library final concentration range 18.3 nM to 114 uM.
3; Room temperature incubation.
4; Fluorescent Labeled Peptide: FITC-alphaIIb (final concentration of 100 nM). Sequence of Scrambled peptide: Acetyl-[…]-FITC (purity is 95.37%).
6; Room temperature incubation.
[…]
% is scaled to controls: 0 for no effect and ±100 for the full control effect; potency is read from the fitted curve at half-maximal effect.

Structure (SMILES) | activity, negative = inhibition | Potency
COc1ccc(CC(=O)Nc2ccc(S(=O)(=O)Nc3cc(C)on3)cc2)cc1C | -11.6% | 
NC(=O)c1ccnc2c(O)cccc12 | -3.57% | 
C[C@H]1COC2=C1C(=O)C(=O)c1c2ccc2c1CCCC2(C)C | 9.4% | 
O=C(Cc1ccc(Cl)c(Cl)c1)Nc1ccc(S(=O)(=O)Nc2cccc(C(=O)O)c2)cc1 | 18.5% | 
Cc1ccc(S(=O)(=O)Nc2cc3c(cc2C(=O)Nc2nc(-c4ccccc4)cs2)OCO3)cc1 | 106% | 
CC(C)(C)OC(=O)CC(=O)NNC(=O)c1nc2ccccc2[nH]1 | -8.05% | 
COc1cc([C@H]2Oc3cc([C@H]4Oc5cc(O)cc(O)c5C(=O)[C@@H]4O)ccc3O[C@@H]2CO)ccc1O |  | inactive
O=C1CCC2=C1C1(CCCC1)N=C(Nc1nc3ccccc3o1)N2 | -0.897% | 
O=S(=O)(Nc1nccs1)c1ccc(Nc2nc(-c3ccccc3)cs2)cc1 |  | 50.1 µM (active)
CC(=O)Nc1sc2c(c1-c1nc3ccccc3s1)CNC2 | -7.25% | 
CSc1cc2c(s1)c1cnn(Cc3cccc(N)c3)c(=O)c1n2C | -44.6% | 
Cc1ccc(S(=O)(=O)Nc2cnccc2C(=O)Nc2nc3ccccc3s2)cc1 | 11.3% | 
NC(=O)C1CCN(c2ncc(Br)s2)CC1 |  | 39.8 µM (active)
Cc1ccc(C(=O)Nc2ccc(S(=O)(=O)O)c3cc(S(=O)(=O)O)cc(S(=O)(=O)O)c23)cc1NC(=O)c1cccc(NC(=O)Nc2cccc(C(=O)Nc3cc(C(=O)Nc4ccc(S(=O)(=O)O)c5cc(S(=O)(=O)O)cc(S(=O)(=O)O)c45)ccc3C)c2)c1 | 15.9% | 
C=Cc1c(C)c2cc3[nH]c(cc4nc(cc5nc(cc1[nH]2)C(C)=C5CCC(=O)O)C(CCC(=O)O)=C4C)c(C)c3C=C |  | 25.1 µM (active)
CCCCCCCCCCCCCCCC[N+](C)(C)CCN(Cc1ccc(OC)cc1)c1ncccn1 | 73.9% | 
Oc1cccc2cc(C3CC3)cnc12 | -16.4% | 
NC(=O)c1ncn([C@@H]2O[C@H](CO)[C@@H](O)[C@@H]2O)c1O | -9.27% | 
Cc1ccc(S(=O)(=O)Nc2ccc(Br)cc2C(=O)Nc2nc(-c3ccccc3)cs2)cc1 | 197% | 
CCCC1CCN(C(=O)COC(=O)c2ccc(S(C)(=O)=O)c([N+](=O)[O-])c2)CC1 | -26.4% | 

Structure (SMILES) | activity, negative = inhibition | Potency
O=C(O)c1ccc(O)c2ncc(N3CCC(N4CCOCC4)C3)cc12 (stereo not given) | -3.62% | 
C=CCNc1oc(-c2cccc3ccccc23)nc1C#N | -15.5% | 
Cn1cnc(-c2nccc3c(=O)[nH]c(OCCCC(F)(F)F)nc23)c1 | -20.2% | 
O=C1CCCC2=C1C1(CCOCC1)N=C(Nc1nc3ccccc3o1)N2 | 7.29% | 
O=S(=O)(Nc1nc2ccccc2s1)c1ccc(NCc2ccc(Br)cc2O)cc1 | -7.61% | 
CCC(=O)NC(c1cccs1)c1cc(Br)c2cccnc2c1O (stereo not given) | -17.2% | 
COc1ccc(NC(=O)c2[nH]c(C)c(C(C)=O)c2C)cc1[S+](=O)([O-])Nc1ccccc1C#N | -11% | 
CCCCCCCCOc1ccccc1C(=O)Nc1ccc(C(=O)OCC[N+](C)(CC)CC)cc1 |  | inactive
O=C(Cc1ccccc1)NC(c1ccco1)c1cc(Cl)c2cccnc2c1O (stereo not given) | 50.2% | 
CN1CCCN(C(=O)c2cccc(-c3ccc(C=C4C(=O)Nc5ccc(Cl)cc54)o3)c2)CC1 |  | 35.5 µM (active)
Cc1c(C)n(Cc2ccc(-c3ccccc3C(=O)O)cc2)c2ccc(C(=O)N[C@@H](C)c3ccc([N+](=O)[O-])cc3)cc12 | 6.01% | 
COc1ccc2c(=O)n3nc(Nc4cccc(N5CCN(C)CC5)c4)sc3nc2c1 | -9.89% | 
OCCOCCN1CCN(C(c2ccccc2)c2ccc(Cl)cc2)CC1 (stereo not given) | -12.4% | 
COc1ccccc1Nc1cc2ccccc2c(=O)[nH]1 |  | 35.5 µM (active)
Cc1ccccc1NC(=O)CN1C(=O)N/C(=C\c2cn(-c3cccc(C(=O)O)c3)cn2)C1=O | -15.3% | 
Cc1ccc(S(=O)(=O)Nc2cnccc2C(=O)Nc2nc(-c3ccc(Cl)cc3)cs2)cc1 | 43.7% | 
C=CCNc1oc(-c2ccc(-c3ccccc3)cc2)nc1C#N | -5.95% | 
N#Cc1ccc(NS(=O)(=O)c2ccc(NC(=O)Cc3ccc(Cl)c(Cl)c3)cc2)cc1 | 82.7% | 
CN1CCC(N(Cc2cccs2)c2ccccc2)CC1 | 7.51% | 
O=C1c2cccc(O)c2C(=O)c2c(O)cc(CO)cc21 | 2.61% | 
